# Measurements published in the supplement of paper PMC6555819.
# Experiments:
# Test in all cases: PBM binding z-score (relative to random genomic background probes); higher = stronger binding; sequences stand for … in GC…GCGATTGACAGCGTAGAATGAAGG
# [1] = system: FXR:RXRa (NR concentration 270 nM, RXRa partner concentration 90 nM)
# Method in brief: (§1)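 The probes on custom Agilent 4×180K protein-binding microarrays were double-stranded, with 34-nt variable regions bearing direct-repeat seeds, single-nucleotide variants, half-site ablations and random human genomic background sequences. Incubation lasted 1 h with ligand-free nuclear receptor dimers in PBS pH 7.4, 2% milk, 0.02% Triton X-100, 1 mM DTT, 0.2 mg/mL BSA and 0.4 mg/ml salmon testes DNA. Antibodies against each partner (one per run) detected bound dimers, and fluorescence scans were regression-normalized. Binding z-scores take the random background probes as reference.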
# [2] = system: LXRa:RXRa (NR concentration 270 nM, RXRa partner concentration 90 nM)
# Method in brief: as §1
# [3] = system: LXRa homodimer (NR concentration 270 nM)
# Method in brief: as §1
# [4] = system: LXRb:RXRa (NR concentration 270 nM, RXRa partner concentration 90 nM)
# Method in brief: as §1
# [5] = system: LXRb homodimer (NR concentration 270 nM)
# Method in brief: as §1
# [6] = system: PPARa:RXRa (NR concentration 270 nM, RXRa partner concentration 90 nM)
# Method in brief: as §1
# [7] = system: PPARg:RXRa (NR concentration 180 nM, RXRa partner concentration 90 nM)
# Method in brief: as §1
# [8] = system: PPARg:RXRa 270nM:90nM, anti-RXR (NR concentration 270 nM, RXRa partner concentration 90 nM)
# Method in brief: as §1
# [9] = system: PPARg:RXRa 30nM:10nM, anti-RXR (NR concentration 30 nM, RXRa partner concentration 10 nM)
# Method in brief: as §1
# [10] = system: PPARg:RXRa 90nM:30nM, anti-RXR (NR concentration 90 nM, RXRa partner concentration 30 nM)
# Method in brief: as §1
# [11] = system: PPARg:RXRa DBDmut IVT, anti-RXR (DBD mutation: RXRa K156A/R161A, NR concentration 270 nM, RXRa partner concentration 90 nM)
# Method in brief: as §1
# [12] = system: PPARg:RXRa IVT, anti-PPARg (NR concentration 270 nM, RXRa partner concentration 90 nM)
# Method in brief: as §1
# [13] = system: PPARg DBDmut:RXRa IVT, anti-PPARg (DBD mutation: PPARg1 K132A/R137A, NR concentration 270 nM, RXRa partner concentration 90 nM)
# Method in brief: as §1
# [14] = system: PPARg DBDmut IVT, anti-PPARg (DBD mutation: PPARg1 K132A/R137A, NR concentration 270 nM)
# Method in brief: as §1
# [15] = system: PPARg homodimer (NR concentration 180 nM)
# Method in brief: as §1
# [16] = system: PXR:RXRa (NR concentration 270 nM, RXRa partner concentration 90 nM)
# Method in brief: as §1
# [17] = system: PXR homodimer (NR concentration 270 nM)
# Method in brief: as §1
# [18] = system: RARa:RXR (NR concentration 270 nM, RXRa partner concentration 90 nM)
# Method in brief: as §1
# [19] = system: RARa homodimer (NR concentration 270 nM)
# Method in brief: as §1
# [20] = system: RARb:RXRa (NR concentration 270 nM, RXRa partner concentration 90 nM)
# Method in brief: as §1
Sequence,PBM binding z-score [1],PBM binding z-score [2],PBM binding z-score [3],PBM binding z-score [4],PBM binding z-score [5],PBM binding z-score [6],PBM binding z-score [7],PBM binding z-score [8],PBM binding z-score [9],PBM binding z-score [10],PBM binding z-score [11],PBM binding z-score [12],PBM binding z-score [13],PBM binding z-score [14],PBM binding z-score [15],PBM binding z-score [16],PBM binding z-score [17],PBM binding z-score [18],PBM binding z-score [19],PBM binding z-score [20]
ACTTACGGGTCAACGAGGTTATCGCACGCGTATA,7.3,5.42,1.07,4.36,1.13,5.83,5.87,5.69,2.32,4.5,4.15,4.2,2.65,1.38,3.14,5.58,4.21,5.88,0.958,4.4
CCTGCTAAGTCATGGTCAGCTAATCTACAGTATG,-0.197,-0.105,-0.185,-0.137,-0.307,-0.22,-0.135,-0.368,-0.358,-0.204,0.985,-0.177,-0.766,-0.271,0.146,-0.158,-0.39,-0.0535,-0.167,0.586
AGTCAAAGTTCAGGACGAGGTATCGTAAAGCACG,3.59,3.83,1.22,1.59,-0.0231,2.98,3.89,4.58,1.74,3.93,-0.507,0.996,0.0216,0.419,1.39,2.32,1.4,2.06,0.462,4.09
TCTGGTAGATCAATAGAGGTTAAGAAAGTGCGCT,0.764,3.4,0.62,1.81,-0.161,1.62,-0.137,1.4,2.44,1.78,1.4,0.577,0.241,0.106,0.418,3,0.367,1.75,0.0136,0.93
ATCTGTAGGTTAGCTGGGGTCATTCAGACTAGGC,3.92,6.12,3.25,4.61,1.64,4.22,2.15,3.26,0.98,2.02,2.69,2.92,1.42,1.67,2.28,6.74,4.22,6.24,1.28,3.19
GCTATTAGTTGAATGGGCAACCGAATGATTCTCG,-0.277,-0.309,-0.219,-0.351,-0.317,-0.737,0.129,-0.166,-0.146,0.0794,0.75,-0.332,-0.684,0.178,-0.436,-0.587,-0.28,-0.707,0.153,-0.226
GCGCCTGGGGCAAAGCAGGTTACCATAAGGTTGG,0.19,-0.148,-0.679,-0.341,-1.26,0.474,0.0826,-0.405,-0.693,-0.771,0.355,-0.0318,-1.1,-1.44,-0.5,0.277,-0.671,0.359,-0.592,1.02
ACCAGTTGGTCAGCTGAGGTCACACACAATTCGG,4.09,3.33,2.22,3.21,0.296,3.54,1.58,2.14,0.389,1.17,1.19,2.26,0.45,-0.406,2.59,5.42,2.07,4.41,0.742,3.71
ATCGAAAGCTCGACGAGGTGAGTATACACCGTTT,-0.406,-0.524,-0.742,-0.456,-0.163,-0.348,0.614,-0.448,0.105,-0.367,-0.441,0.00949,0.478,0.316,-0.162,-0.321,-0.326,-0.226,-0.876,-0.148
ACTTACGGGTCAACGAGGATATAGCACGCGTATA,6.53,4.05,0.457,3.61,0.828,5.43,5,5.19,2.12,3.85,3.44,3.76,1.49,1.58,2.26,3.34,0.678,4.19,1.35,3.88
ATACCAAGGTGATCGGGAGGTCGTTGATACTAAC,1.36,0.921,0.848,1.34,0.329,1.55,0.591,0.404,0.193,0.12,0.345,1.15,0.229,0.179,1.3,2.92,1.26,2.08,0.622,1.31
AGAACGAGGGCACGCTGAGGTGATAGCAGAGTAG,1.52,0.73,-0.584,0.0618,-1,2.18,2.3,2.19,0.193,1.29,4.07,4.06,1.26,0.179,0.573,0.989,-0.0676,1.66,-0.189,2.66
CGTTACGGGTCAAGGTTATAGCACGGGTGGTACG,5.94,3.83,0.0546,3.09,-0.0956,5.35,4.95,4.72,1.51,3.37,2.15,3.69,0.343,-0.183,1.78,3.44,0.111,3.92,0.367,4.29
ATCGAAAGGTCGATGAGGTGAGTATACACCGTTT,3.46,2.76,-0.117,2.16,0.539,3.5,1.83,2.19,1.1,1.4,0.00502,1.61,1.01,0.136,1.49,2.58,1.07,2.98,0.305,3.37
